# Reference: paper PMC7862700, “An all-to-all approach to the identification of sequence-specific readers for epigenetic DNA modifications on cytosine”
# What was measured:
# Assay in all cases: DAPPL (digital affinity profiling via proximity ligation, sequencing); 10 mM Tris-HCl pH 7.5, 50 mM NaCl, 1 mM DTT, 4% glycerol, room temperature, 30 min; GST-TFs on glutathione beads, 16-mer random dsDNA library, 0.1% formaldehyde crosslink after washing; high values mean tight binding
# [1] = target: T1, FLI1 (Homo sapiens, UniProt Q01543 1-452); conditions: protein: recombinant; tags: N-terminal GST; dsDNA, one strand shown
# T1 sequence: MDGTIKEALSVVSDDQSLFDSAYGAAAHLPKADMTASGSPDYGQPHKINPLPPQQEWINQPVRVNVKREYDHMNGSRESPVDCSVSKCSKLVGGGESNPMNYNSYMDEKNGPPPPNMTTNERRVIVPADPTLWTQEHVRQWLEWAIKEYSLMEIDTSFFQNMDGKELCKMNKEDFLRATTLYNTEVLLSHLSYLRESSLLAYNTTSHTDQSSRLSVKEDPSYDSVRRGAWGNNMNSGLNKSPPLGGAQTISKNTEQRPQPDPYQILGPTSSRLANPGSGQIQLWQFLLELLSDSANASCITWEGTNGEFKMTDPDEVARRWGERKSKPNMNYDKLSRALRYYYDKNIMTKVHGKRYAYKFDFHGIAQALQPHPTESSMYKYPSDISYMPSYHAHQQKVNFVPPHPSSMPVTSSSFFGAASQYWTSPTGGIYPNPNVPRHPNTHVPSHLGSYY
# Procedure, shortened: (§1)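 A tag-only sample was pooled with DNA-barcoded human transcription factors that had been expressed in yeast as GST fusions and captured on glutathione beads. The pools were incubated for 30 min at room temperature with 200 nmole of a random double-stranded 16-mer DNA library in Tris/NaCl/DTT/glycerol buffer, then washed, crosslinked with 0.1% formaldehyde, proximity-ligated (BsaI/T4 ligase, 1 h, 37 °C), PCR-amplified and sequenced on an Illumina NextSeq500. Binding signal is each hexamer's read frequency for a factor divided by its frequency for the tag-only sample.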
# [2] = target: T2, ELK1 (Homo sapiens, UniProt P19419 1-428); conditions: protein: recombinant; tags: N-terminal GST; dsDNA, one strand shown
# T2 sequence: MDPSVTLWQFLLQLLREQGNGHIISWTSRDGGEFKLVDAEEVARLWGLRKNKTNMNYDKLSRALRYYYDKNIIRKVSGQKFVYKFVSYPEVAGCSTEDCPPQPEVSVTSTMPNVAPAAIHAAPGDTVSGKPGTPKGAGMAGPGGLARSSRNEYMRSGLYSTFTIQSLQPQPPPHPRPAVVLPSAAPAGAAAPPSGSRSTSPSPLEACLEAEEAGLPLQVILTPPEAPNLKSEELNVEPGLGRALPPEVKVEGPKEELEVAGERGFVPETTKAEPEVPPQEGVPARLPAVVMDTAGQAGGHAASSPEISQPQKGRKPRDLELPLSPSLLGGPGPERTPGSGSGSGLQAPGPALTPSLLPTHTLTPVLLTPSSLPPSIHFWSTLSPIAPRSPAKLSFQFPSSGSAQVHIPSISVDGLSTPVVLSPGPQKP
# Procedure, shortened: as §1
# [3] = target: T3, GABPA (Homo sapiens, UniProt Q06546 1-454); conditions: protein: recombinant; tags: N-terminal GST; dsDNA, one strand shown
# T3 sequence: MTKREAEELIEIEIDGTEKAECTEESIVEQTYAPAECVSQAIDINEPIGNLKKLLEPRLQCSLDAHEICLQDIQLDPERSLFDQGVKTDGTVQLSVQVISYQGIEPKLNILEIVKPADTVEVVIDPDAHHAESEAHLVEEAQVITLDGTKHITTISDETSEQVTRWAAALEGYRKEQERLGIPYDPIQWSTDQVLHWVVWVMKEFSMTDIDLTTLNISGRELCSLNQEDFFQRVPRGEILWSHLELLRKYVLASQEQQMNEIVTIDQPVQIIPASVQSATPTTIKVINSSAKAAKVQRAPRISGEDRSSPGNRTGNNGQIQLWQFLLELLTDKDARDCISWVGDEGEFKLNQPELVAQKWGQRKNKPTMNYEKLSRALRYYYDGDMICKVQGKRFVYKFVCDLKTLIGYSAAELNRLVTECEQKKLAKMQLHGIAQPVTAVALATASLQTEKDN
# Procedure, shortened: as §1
# [4] = target: T4, ERG (Homo sapiens, UniProt P11308 1-479); conditions: protein: recombinant; tags: N-terminal GST; dsDNA, one strand shown
# T4 sequence: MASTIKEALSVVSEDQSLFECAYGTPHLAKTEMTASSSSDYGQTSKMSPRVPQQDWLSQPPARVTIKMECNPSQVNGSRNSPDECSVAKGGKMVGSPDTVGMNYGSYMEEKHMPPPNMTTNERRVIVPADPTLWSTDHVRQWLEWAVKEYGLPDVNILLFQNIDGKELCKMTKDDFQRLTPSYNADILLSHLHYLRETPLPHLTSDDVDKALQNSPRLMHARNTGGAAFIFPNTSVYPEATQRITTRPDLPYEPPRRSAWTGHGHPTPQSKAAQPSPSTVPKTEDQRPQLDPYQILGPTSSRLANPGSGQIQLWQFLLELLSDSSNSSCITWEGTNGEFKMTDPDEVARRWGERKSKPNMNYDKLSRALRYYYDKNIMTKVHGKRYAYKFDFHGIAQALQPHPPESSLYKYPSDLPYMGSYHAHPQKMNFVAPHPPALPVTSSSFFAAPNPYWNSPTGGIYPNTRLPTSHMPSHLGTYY
# Procedure, shortened: as §1
# [5] = target: ELF1 (Homo sapiens, UniProt P32519 1-619); conditions: protein: recombinant; tags: N-terminal GST; dsDNA, one strand shown
# Procedure, shortened: as §1
# [6] = target: T5, EHF (Homo sapiens, UniProt Q9NZC4 1-300); conditions: protein: recombinant; tags: N-terminal GST; dsDNA, one strand shown
# T5 sequence: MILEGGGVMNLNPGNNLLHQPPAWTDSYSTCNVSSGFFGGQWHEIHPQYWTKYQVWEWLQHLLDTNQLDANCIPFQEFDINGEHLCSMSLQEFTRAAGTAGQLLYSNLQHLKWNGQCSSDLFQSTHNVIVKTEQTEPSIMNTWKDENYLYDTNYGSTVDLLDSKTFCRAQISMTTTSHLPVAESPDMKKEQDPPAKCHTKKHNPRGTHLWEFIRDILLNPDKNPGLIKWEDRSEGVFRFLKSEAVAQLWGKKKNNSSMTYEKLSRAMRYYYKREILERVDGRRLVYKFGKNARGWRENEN
# Procedure, shortened: as §1
# [7] = target: SPI1 (Homo sapiens, UniProt P17947 1-270); conditions: protein: recombinant; tags: N-terminal GST; dsDNA, one strand shown
# Procedure, shortened: as §1
# [8] = target: SPIB (Homo sapiens, UniProt Q01892 1-262); conditions: protein: recombinant; tags: N-terminal GST; dsDNA, one strand shown
# Procedure, shortened: as §1
# [9] = target: T6, ELK3 (Homo sapiens, UniProt P41970 1-407); conditions: protein: recombinant; tags: N-terminal GST; dsDNA, one strand shown
# T6 sequence: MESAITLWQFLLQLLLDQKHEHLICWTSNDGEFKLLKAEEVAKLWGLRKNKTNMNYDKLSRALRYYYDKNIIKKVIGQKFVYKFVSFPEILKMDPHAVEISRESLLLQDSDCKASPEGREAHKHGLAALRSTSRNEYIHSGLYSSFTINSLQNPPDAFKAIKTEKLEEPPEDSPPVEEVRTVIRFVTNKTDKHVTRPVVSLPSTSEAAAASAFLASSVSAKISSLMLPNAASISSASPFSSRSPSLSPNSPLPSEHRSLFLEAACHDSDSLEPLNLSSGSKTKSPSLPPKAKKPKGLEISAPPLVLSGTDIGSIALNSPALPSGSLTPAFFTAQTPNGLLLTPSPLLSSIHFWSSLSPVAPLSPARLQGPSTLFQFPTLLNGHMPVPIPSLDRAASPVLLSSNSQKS
# Procedure, shortened: as §1
# [10] = target: T7, FEV (Homo sapiens, UniProt Q99581 1-238); conditions: protein: recombinant; tags: N-terminal GST; dsDNA, one strand shown
# T7 sequence: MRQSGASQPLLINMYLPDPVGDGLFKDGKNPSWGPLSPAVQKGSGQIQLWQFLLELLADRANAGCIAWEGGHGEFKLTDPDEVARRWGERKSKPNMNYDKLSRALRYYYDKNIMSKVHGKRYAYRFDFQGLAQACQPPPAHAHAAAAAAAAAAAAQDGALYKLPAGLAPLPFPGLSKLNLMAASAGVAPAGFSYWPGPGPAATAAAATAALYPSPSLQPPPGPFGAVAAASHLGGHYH
# Procedure, shortened: as §1
# [11] = target: ETV5 (Homo sapiens, UniProt P41161 1-510); conditions: protein: recombinant; tags: N-terminal GST; dsDNA, one strand shown
# Procedure, shortened: as §1
# [12] = target: HSF1 (Homo sapiens, UniProt Q00613 1-529); conditions: protein: recombinant; tags: N-terminal GST; chain copies: 3; dsDNA, one strand shown
# Procedure, shortened: as §1
# [13] = target: T8, SPIC (Homo sapiens, UniProt Q8N5J4 1-248); conditions: protein: recombinant; tags: N-terminal GST; dsDNA, one strand shown
# T8 sequence: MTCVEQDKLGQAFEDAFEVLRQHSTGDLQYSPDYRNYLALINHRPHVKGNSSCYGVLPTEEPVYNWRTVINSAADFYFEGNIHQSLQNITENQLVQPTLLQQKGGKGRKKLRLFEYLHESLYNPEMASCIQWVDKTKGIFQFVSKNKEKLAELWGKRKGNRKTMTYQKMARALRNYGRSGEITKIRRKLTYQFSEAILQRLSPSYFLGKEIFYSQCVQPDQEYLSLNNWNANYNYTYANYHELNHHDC
# Procedure, shortened: as §1
# [14] = target: ELF4 (Homo sapiens, UniProt Q99607 1-663); conditions: protein: recombinant; tags: N-terminal GST; dsDNA, one strand shown
# Procedure, shortened: as §1
# [15] = target: T9, ELK4 (Homo sapiens, UniProt P28324-2 1-405); conditions: protein: recombinant; tags: N-terminal GST; dsDNA, one strand shown
# T9 sequence: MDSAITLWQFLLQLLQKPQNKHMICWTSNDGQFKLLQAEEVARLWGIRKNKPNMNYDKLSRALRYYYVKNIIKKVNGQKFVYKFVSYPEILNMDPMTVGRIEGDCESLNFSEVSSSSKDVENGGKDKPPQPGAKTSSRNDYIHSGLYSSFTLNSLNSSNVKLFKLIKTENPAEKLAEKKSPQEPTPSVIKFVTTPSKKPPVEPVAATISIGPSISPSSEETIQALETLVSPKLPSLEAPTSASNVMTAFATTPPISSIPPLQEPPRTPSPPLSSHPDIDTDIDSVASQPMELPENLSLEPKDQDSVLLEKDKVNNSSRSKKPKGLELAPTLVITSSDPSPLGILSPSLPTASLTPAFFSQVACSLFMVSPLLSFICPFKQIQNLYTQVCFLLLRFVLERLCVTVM
# Procedure, shortened: as §1
# [16] = target: T10, ETV2 (Homo sapiens, UniProt O00321 1-342); conditions: protein: recombinant; tags: N-terminal GST; dsDNA, one strand shown
# T10 sequence: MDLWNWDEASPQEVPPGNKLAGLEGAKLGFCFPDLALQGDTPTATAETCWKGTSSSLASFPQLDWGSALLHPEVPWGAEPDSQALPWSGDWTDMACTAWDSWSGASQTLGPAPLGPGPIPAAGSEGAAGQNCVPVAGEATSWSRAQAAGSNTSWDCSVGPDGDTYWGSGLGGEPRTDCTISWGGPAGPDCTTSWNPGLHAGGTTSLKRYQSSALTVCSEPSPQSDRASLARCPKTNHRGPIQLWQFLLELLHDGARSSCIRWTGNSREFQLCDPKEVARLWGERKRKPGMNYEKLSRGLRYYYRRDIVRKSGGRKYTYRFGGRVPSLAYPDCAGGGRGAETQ
# Procedure, shortened: as §1
# [17] = target: T11, ELF3 (Homo sapiens, UniProt P78545 1-371); conditions: protein: recombinant; tags: N-terminal GST; dsDNA, one strand shown
# T11 sequence: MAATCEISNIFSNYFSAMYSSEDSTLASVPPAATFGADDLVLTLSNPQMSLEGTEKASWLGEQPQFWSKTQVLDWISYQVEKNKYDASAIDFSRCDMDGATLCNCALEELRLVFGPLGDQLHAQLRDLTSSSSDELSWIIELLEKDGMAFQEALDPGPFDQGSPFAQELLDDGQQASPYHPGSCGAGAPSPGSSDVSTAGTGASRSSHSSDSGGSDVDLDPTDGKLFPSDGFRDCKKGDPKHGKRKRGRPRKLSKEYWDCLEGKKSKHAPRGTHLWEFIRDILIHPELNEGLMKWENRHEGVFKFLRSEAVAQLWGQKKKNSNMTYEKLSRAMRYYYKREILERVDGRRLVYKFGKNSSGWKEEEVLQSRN
# Procedure, shortened: as §1
# [18] = target: CRX (Homo sapiens, UniProt O43186 1-299); conditions: protein: recombinant; tags: N-terminal GST; dsDNA, one strand shown
# Procedure, shortened: as §1
# [19] = target: ETV1 (Homo sapiens, UniProt P50549 1-477); conditions: protein: recombinant; tags: N-terminal GST; dsDNA, one strand shown
# Procedure, shortened: as §1
# ELF1, sequence (P32519 whole entry): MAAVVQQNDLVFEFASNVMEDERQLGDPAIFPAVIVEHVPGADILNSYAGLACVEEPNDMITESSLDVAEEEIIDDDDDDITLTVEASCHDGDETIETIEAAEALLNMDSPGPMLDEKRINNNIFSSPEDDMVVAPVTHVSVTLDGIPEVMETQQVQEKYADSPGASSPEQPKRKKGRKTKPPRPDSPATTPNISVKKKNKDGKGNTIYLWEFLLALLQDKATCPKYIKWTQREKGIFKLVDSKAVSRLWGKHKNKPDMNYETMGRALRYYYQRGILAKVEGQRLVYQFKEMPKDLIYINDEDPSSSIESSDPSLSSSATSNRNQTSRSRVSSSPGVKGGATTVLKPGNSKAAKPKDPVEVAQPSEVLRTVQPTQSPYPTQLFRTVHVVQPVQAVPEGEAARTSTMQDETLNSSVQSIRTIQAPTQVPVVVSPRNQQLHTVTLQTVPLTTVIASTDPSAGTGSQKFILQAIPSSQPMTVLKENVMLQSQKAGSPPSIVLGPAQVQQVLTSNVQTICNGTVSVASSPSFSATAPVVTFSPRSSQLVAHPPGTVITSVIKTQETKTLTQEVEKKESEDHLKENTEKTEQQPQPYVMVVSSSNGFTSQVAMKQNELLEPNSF
# CRX, sequence (O43186 whole entry): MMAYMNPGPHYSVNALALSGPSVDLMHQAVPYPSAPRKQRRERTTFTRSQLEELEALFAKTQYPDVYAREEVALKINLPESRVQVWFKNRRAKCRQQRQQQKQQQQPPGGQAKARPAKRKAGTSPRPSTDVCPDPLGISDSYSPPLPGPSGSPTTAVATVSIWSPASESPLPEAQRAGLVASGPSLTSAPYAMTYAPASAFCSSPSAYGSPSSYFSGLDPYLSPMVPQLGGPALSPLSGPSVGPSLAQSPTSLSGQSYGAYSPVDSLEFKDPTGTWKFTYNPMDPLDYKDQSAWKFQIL
# ELF4, sequence (Q99607 whole entry): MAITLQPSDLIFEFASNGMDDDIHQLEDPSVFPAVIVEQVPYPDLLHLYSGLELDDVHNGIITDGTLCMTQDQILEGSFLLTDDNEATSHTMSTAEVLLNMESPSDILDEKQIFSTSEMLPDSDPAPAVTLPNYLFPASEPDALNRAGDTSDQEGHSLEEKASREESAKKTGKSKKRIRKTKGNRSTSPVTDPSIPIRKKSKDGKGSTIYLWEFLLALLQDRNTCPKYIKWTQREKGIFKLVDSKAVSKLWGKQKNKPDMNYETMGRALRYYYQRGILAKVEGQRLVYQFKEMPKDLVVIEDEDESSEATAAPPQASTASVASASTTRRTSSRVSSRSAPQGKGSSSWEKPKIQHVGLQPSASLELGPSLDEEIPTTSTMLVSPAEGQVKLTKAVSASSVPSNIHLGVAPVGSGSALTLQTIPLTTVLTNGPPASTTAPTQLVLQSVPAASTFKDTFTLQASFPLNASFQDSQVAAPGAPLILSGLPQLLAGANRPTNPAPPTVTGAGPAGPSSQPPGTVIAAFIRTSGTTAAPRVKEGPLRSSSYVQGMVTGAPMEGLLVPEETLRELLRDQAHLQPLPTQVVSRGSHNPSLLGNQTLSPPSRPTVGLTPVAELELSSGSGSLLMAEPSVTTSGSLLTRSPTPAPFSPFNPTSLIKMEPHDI
# ETV1, sequence (P50549 whole entry): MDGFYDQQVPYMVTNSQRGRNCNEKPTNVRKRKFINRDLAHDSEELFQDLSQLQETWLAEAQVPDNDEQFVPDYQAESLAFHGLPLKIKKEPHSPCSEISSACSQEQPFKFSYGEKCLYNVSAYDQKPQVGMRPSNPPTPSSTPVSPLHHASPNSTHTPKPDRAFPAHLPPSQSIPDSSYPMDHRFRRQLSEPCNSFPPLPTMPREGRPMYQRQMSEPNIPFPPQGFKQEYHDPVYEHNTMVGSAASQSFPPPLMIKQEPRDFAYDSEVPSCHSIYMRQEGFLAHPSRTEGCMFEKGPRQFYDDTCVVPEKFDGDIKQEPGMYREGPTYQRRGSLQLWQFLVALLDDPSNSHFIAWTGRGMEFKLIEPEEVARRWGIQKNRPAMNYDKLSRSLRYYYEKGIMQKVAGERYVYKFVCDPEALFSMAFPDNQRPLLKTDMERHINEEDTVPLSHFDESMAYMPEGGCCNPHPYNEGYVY
# SPIB, sequence (Q01892 whole entry): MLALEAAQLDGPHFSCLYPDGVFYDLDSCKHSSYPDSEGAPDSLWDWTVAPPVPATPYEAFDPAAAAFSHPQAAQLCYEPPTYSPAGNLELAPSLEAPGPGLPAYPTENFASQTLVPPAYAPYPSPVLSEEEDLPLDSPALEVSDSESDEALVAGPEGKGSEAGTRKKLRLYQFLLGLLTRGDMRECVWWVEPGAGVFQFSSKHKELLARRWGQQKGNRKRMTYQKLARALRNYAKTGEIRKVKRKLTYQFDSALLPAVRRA
# ETV5, sequence (P41161 whole entry): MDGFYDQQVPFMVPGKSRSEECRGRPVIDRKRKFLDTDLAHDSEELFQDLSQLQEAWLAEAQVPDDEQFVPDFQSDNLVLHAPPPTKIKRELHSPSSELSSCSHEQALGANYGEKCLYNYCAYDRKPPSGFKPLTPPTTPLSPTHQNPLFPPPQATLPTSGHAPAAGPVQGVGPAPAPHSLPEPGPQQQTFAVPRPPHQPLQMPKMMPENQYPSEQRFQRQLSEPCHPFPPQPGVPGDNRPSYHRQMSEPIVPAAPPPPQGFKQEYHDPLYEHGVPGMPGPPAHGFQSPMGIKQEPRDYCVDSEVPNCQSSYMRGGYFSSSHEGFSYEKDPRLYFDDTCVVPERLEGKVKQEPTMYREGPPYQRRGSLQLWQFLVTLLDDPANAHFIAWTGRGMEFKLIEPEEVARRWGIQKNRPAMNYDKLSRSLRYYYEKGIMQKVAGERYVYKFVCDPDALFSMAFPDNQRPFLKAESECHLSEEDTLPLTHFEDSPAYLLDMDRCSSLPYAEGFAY
# HSF1, sequence (Q00613 whole entry): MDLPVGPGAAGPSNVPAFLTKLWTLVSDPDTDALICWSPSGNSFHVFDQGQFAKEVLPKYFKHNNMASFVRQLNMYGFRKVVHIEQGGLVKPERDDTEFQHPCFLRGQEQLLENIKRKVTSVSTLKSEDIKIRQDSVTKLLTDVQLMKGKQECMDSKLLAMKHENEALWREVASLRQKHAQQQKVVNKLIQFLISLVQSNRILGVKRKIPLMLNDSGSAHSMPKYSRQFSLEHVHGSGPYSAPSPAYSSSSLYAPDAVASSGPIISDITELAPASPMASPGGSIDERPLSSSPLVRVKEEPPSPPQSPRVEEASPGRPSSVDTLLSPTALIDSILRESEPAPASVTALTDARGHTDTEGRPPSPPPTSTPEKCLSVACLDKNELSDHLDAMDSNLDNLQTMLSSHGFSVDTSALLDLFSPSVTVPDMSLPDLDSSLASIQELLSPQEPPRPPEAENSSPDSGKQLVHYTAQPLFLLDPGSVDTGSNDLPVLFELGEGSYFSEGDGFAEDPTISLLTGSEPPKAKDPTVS
sequence,measurement,setting,value
CGTCTC,binding signal,[1],"1.41 fold enrichment (6-mer frequency, TF over GST control)"
same,binding signal,[2],"1.36 fold enrichment (6-mer frequency, TF over GST control)"
same,binding signal,[3],"1.49 fold enrichment (6-mer frequency, TF over GST control)"
same,binding signal,[4],"1.31 fold enrichment (6-mer frequency, TF over GST control)"
same,binding signal,[5],"1.53 fold enrichment (6-mer frequency, TF over GST control)"
same,binding signal,[6],"1.41 fold enrichment (6-mer frequency, TF over GST control)"
same,binding signal,[7],"1.36 fold enrichment (6-mer frequency, TF over GST control)"
same,binding signal,[8],"1.61 fold enrichment (6-mer frequency, TF over GST control)"
same,binding signal,[9],"1.63 fold enrichment (6-mer frequency, TF over GST control)"
same,binding signal,[10],"1.46 fold enrichment (6-mer frequency, TF over GST control)"
same,binding signal,[11],"1.46 fold enrichment (6-mer frequency, TF over GST control)"
same,binding signal,[12],"1.42 fold enrichment (6-mer frequency, TF over GST control)"
same,binding signal,[13],"1.47 fold enrichment (6-mer frequency, TF over GST control)"
same,binding signal,[14],"1.55 fold enrichment (6-mer frequency, TF over GST control)"
same,binding signal,[15],"1.49 fold enrichment (6-mer frequency, TF over GST control)"
same,binding signal,[16],"1.27 fold enrichment (6-mer frequency, TF over GST control)"
same,binding signal,[17],"1.46 fold enrichment (6-mer frequency, TF over GST control)"
same,binding signal,[18],"1.18 fold enrichment (6-mer frequency, TF over GST control)"
same,binding signal,[19],"1.43 fold enrichment (6-mer frequency, TF over GST control)"
